{"source": "PubChem BioAssay (EPA / NIEHS)", "key": {"[1]": {"experiment": "ACEA_AR_agonist_AUC_viability: ACEA Biosciences xCELLigence Real-Time Cell Analysis on Androgen Receptor Agonism for Viability (AID 2283775)", "summary_of_the_method": "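22Rv1 cells; impedance growth kinetics; 8-pt 1:4 dilutions from 100 uM top final, ≤0.5% DMSO; n = 2; 80 h read; AUC viability, loss-of-signal vs DMSO.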"}, "[2]": {"experiment": "ACEA_AR_antagonist_AUC_viability: ACEA Biosciences xCELLigence Real-Time Cell Analysis on Androgen Receptor Antagonism for Viability (AID 2283776);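 further: 22Rv1 human prostate cancer cells growing on impedance electrode plates; hits lower the growth signal relative to DMSO meaning cytotoxicity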", "summary_of_the_method": "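Real-time electrical impedance tracks 22Rv1 proliferation after continuous compound exposure (top 100 uM final, 1:4 steps, 8 concentrations). The 80 h area-under-curve serves as the cytotoxicity readout relative to DMSO.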"}, "[3]": {"experiment": "STM_H9_NormalizedViability: Cytotoxicity Assessment at 120 hours in the Stemina devTOX quickPredict H9 human embryonic stem cell (hESC)-based Assay (AID 2283784)", "summary_of_the_method": "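Viability endpoint: background-corrected CellTiter-Fluor RFU expressed relative to the 0.1% DMSO mean on each plate. Undifferentiated H9 cells were treated with daily re-dosing and media change, and loss of signal was fitted.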"}, "AR (gene 367)": {"target": "AR (gene 367) (UniProt P10275)", "sequence (P10275 whole entry, looked up)": "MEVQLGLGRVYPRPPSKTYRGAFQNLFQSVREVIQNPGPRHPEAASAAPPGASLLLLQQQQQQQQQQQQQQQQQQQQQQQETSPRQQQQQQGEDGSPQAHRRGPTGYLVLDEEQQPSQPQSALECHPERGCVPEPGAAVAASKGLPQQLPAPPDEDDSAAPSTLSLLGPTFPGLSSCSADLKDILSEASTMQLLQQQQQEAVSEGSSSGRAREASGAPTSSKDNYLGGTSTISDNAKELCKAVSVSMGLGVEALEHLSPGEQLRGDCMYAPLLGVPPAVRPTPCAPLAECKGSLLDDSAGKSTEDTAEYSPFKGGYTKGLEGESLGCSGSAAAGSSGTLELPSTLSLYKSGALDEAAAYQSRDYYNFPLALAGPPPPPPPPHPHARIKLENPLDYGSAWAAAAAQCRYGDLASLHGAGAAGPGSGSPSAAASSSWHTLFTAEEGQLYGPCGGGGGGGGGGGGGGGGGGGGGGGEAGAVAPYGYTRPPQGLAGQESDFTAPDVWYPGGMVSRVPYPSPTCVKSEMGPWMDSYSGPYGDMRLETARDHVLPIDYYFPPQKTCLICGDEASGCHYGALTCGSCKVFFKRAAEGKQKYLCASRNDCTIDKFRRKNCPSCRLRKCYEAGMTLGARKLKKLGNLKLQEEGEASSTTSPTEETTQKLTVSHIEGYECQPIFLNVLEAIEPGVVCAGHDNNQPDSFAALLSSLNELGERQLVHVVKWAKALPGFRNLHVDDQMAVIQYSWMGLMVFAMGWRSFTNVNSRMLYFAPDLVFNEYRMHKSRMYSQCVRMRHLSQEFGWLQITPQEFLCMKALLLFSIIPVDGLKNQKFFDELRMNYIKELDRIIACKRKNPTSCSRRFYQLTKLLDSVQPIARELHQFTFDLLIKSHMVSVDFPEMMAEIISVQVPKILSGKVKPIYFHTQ", "experiment": "ACEA_AR_agonist_80hr: ACEA Biosciences xCELLigence Real-Time Cell Analysis on Androgen Receptor Agonism for Proliferation (AID 2283783);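 further: hits increase impedance growth signal above DMSO baseline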", "summary_of_the_method": "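Eight concentrations, 1:4 serial dilution from a 100 uM final top, in biological duplicate. Impedance-based real-time growth of 22Rv1 cells after overnight baseline, recorded hourly and read at 80 hours. Controls: testosterone, MG132, assay media.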"}}, "note": "Inconclusive results are not listed. Calls of active or inactive are those of the source. How the source made its calls: active means hit-call score of the fitted dose curve at least 0.9, where 1 is the maximum; inconclusive means response in the unintended direction; inactive means score below 0.9.", "data": [{"smiles": "CCCCCCC(C)OC(=O)COc1nc(F)c(Cl)c(N)c1Cl", "note": "(centres undefined)", "values": [{"measurement": "AC50", "setting": "[1]", "result": "22.9 µM (active)"}, {"measurement": "AC50", "setting": "[2]", "result": "17.8 µM (active)"}]}, {"smiles": "CCC(C)OC(=O)N1CCCCC1CCO", "note": "(centres undefined)", "values": [{"measurement": "outcome", "setting": "[1]", "result": "inactive"}, {"measurement": "outcome", "setting": "[2]", "result": "inactive"}]}, {"smiles": "CCSC(=O)N(CC(C)C)CC(C)C", "values": [{"measurement": "outcome", "setting": "[1]", "result": "inactive"}, {"measurement": "outcome", "setting": "[2]", "result": "inactive"}, {"measurement": "outcome", "setting": "[3]", "result": "inactive"}]}, {"smiles": "COC(=O)CSc1cc(N=c2sc(=O)n3n2CCCC3)c(F)cc1Cl", "values": [{"measurement": "outcome", "setting": "[1]", "result": "inactive"}, {"measurement": "outcome", "setting": "[2]", "result": "inactive"}, {"measurement": "outcome", "setting": "AR (gene 367)", "result": "inactive"}, {"measurement": "AC50", "setting": "[3]", "result": "89.5 µM (active)"}]}, {"smiles": "OB(O)O", "values": [{"measurement": "outcome", "setting": "[2]", "result": "inactive"}, {"measurement": "outcome", "setting": "[3]", "result": "inactive"}]}, {"smiles": "Cc1nn(C)c(Oc2ccccc2)c1C=NOCc1ccc(C(=O)OC(C)(C)C)cc1", "values": [{"measurement": "AC50", "setting": "[1]", "result": "13 µM (active)"}, {"measurement": "AC50", "setting": "[2]", "result": "13.8 µM (active)"}, {"measurement": "AC50", "setting": "[3]", "result": "0.0346 µM (active)"}]}, {"smiles": "COC(=O)c1ccccc1C(=O)O", "values": [{"measurement": "outcome", "setting": "[1]", "result": "inactive"}, {"measurement": "outcome", "setting": "[2]", "result": "inactive"}, {"measurement": "outcome", "setting": "[3]", "result": "inactive"}]}, {"smiles": "C#CCOC(=O)[C@@H](C)Oc1ccc(Oc2ncc(Cl)cc2F)cc1", "values": [{"measurement": "AC50", "setting": "[1]", "result": "18.2 µM (active)"}, {"measurement": "AC50", "setting": "[2]", "result": "23.1 µM (active)"}, {"measurement": "AC50", "setting": "[3]", "result": "76 µM (active)"}]}, {"smiles": "COC(=O)c1ccc(I)cc1S(=O)(=O)NC(=O)Nc1nc(C)nc(OC)n1", "values": [{"measurement": "outcome", "setting": "[1]", "result": "inactive"}, {"measurement": "outcome", "setting": "[2]", "result": "inactive"}, {"measurement": "outcome", "setting": "[3]", "result": "inactive"}]}, {"smiles": "CCCCOC(=O)[C@@H](C)Oc1ccc(Oc2ccc(C(F)(F)F)cn2)cc1", "values": [{"measurement": "outcome", "setting": "[1]", "result": "inactive"}, {"measurement": "outcome", "setting": "[2]", "result": "inactive"}, {"measurement": "AC50", "setting": "[3]", "result": "73.8 µM (active)"}]}, {"smiles": "CCCCOC(=O)C(C)Oc1ccc(Oc2ccc(C(F)(F)F)cn2)cc1", "note": "(centres undefined)", "values": [{"measurement": "AC50", "setting": "[1]", "result": "43.1 µM (active)"}, {"measurement": "AC50", "setting": "[2]", "result": "50 µM (active)"}, {"measurement": "outcome", "setting": "[3]", "result": "inactive"}]}, {"smiles": "CCN(CC)C(=O)c1cccc(C)c1", "values": [{"measurement": "outcome", "setting": "[1]", "result": "inactive"}, {"measurement": "outcome", "setting": "[2]", "result": "inactive"}]}, {"smiles": "CCCCCOC(=O)COc1cc(N2C(=O)C3=C(CCCC3)C2=O)c(F)cc1Cl", "values": [{"measurement": "AC50", "setting": "[1]", "result": "78.1 µM (active)"}, {"measurement": "AC50", "setting": "[2]", "result": "77.8 µM (active)"}, {"measurement": "outcome", "setting": "[3]", "result": "inactive"}]}, {"smiles": "CC(C)(C)[C@@H](O)[C@@H](Cc1ccc(Cl)cc1)n1cncn1", "values": [{"measurement": "outcome", "setting": "[1]", "result": "inactive"}, {"measurement": "AC50", "setting": "[2]", "result": "24.1 µM (active)"}, {"measurement": "outcome", "setting": "[3]", "result": "inactive"}]}, {"smiles": "CCOC(=O)c1ccc(O)cc1", "values": [{"measurement": "outcome", "setting": "[2]", "result": "inactive"}]}, {"smiles": "CCOC(=O)COc1cc(-n2ncc(C(F)(F)F)c(C)c2=O)c(F)cc1Cl", "values": [{"measurement": "outcome", "setting": "[1]", "result": "inactive"}, {"measurement": "outcome", "setting": "[2]", "result": "inactive"}, {"measurement": "outcome", "setting": "AR (gene 367)", "result": "inactive"}]}, {"smiles": "CCN(Cc1c(F)cccc1Cl)c1c([N+](=O)[O-])cc(C(F)(F)F)cc1[N+](=O)[O-]", "values": [{"measurement": "AC50", "setting": "[1]", "result": "50 µM (active)"}, {"measurement": "AC50", "setting": "[2]", "result": "25 µM (active)"}, {"measurement": "AC50", "setting": "[3]", "result": "50 µM (active)"}]}, {"smiles": "COCCO", "values": [{"measurement": "outcome", "setting": "[2]", "result": "inactive"}]}, {"smiles": "COc1c(Cl)ccc(Cl)c1C(=O)O", "values": [{"measurement": "outcome", "setting": "[1]", "result": "inactive"}, {"measurement": "outcome", "setting": "[2]", "result": "inactive"}]}, {"smiles": "C[C@]12CC[C@@H]3c4ccc(O)cc4C[C@@H](CCCCCCCCCS(=O)CCCC(F)(F)C(F)(F)F)[C@H]3[C@@H]1CC[C@@H]2O", "note": "(some centres undefined)", "values": [{"measurement": "AC50", "setting": "[1]", "result": "10.9 µM (active)"}, {"measurement": "AC50", "setting": "[2]", "result": "8.37 µM (active)"}, {"measurement": "outcome", "setting": "AR (gene 367)", "result": "inactive"}]}, {"smiles": "CC(=O)[C@H]1CC[C@H]2[C@@H]3CCC4=CC(=O)CC[C@]4(C)[C@H]3CC[C@]12C", "values": [{"measurement": "outcome", "setting": "[1]", "result": "inactive"}, {"measurement": "outcome", "setting": "[2]", "result": "inactive"}]}, {"smiles": "CCOC(=O)C(C)Oc1ccc(Oc2cnc3cc(Cl)ccc3n2)cc1", "note": "(centres undefined)", "values": [{"measurement": "outcome", "setting": "[1]", "result": "inactive"}, {"measurement": "outcome", "setting": "[2]", "result": "inactive"}, {"measurement": "outcome", "setting": "[3]", "result": "inactive"}]}, {"smiles": "C[C@]12C[C@H](O)[C@H]3[C@@H](CCC4=CC(=O)CC[C@@]43C)[C@@H]1CC[C@@H]2C(=O)CO", "values": [{"measurement": "outcome", "setting": "[2]", "result": "inactive"}, {"measurement": "AC50", "setting": "[3]", "result": "80 µM (active)"}]}, {"smiles": "c1ccc2[nH]c(-c3cscn3)nc2c1", "values": [{"measurement": "AC50", "setting": "[1]", "result": "39.2 µM (active)"}, {"measurement": "AC50", "setting": "[2]", "result": "34.5 µM (active)"}, {"measurement": "outcome", "setting": "AR (gene 367)", "result": "inactive"}]}, {"smiles": "CCNc1nc(N)nc(Cl)n1", "values": [{"measurement": "outcome", "setting": "[2]", "result": "inactive"}, {"measurement": "outcome", "setting": "[3]", "result": "inactive"}]}]}
